Here are results for seven sequences from PMC7862700, “An all-to-all approach to the identification of sequence-specific readers for epigenetic DNA modifications on cytosine”.

Holding throughout (assay): DAPPL (digital affinity profiling via proximity ligation, sequencing); 10 mM Tris-HCl pH 7.5, 50 mM NaCl, 1 mM DTT, 4% glycerol, room temperature, 30 min; GST-TFs on glutathione beads, 16-mer random dsDNA library, 0.1% formaldehyde crosslink after washing; high values mean tight binding
Holding throughout (settings): protein: recombinant; tags: N-terminal GST; dsDNA, one strand shown

One test has as its target T1, FLI1 (Homo sapiens, UniProt Q01543 1-452).
T1 sequence: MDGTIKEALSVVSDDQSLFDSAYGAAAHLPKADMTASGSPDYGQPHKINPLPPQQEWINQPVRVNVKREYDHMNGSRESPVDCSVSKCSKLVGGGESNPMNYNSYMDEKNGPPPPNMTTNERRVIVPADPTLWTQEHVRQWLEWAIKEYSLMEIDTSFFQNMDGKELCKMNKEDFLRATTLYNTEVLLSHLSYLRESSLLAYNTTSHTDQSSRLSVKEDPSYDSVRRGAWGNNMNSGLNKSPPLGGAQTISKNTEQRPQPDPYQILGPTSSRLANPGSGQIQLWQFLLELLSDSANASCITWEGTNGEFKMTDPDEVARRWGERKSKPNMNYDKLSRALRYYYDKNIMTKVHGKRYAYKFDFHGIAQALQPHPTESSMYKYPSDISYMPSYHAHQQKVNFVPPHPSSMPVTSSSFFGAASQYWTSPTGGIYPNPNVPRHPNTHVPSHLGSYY
In outline: (§1)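 Binding signal is each hexamer's read frequency for a factor divided by its frequency in the tag-only sample. The factors were GST-fused human transcription factors from yeast, captured on glutathione beads, DNA-barcoded and pooled with that sample. Pools were incubated with 200 nmole of a random double-stranded 16-mer DNA library in Tris/NaCl/DTT/glycerol buffer at room temperature for 30 min, then washed, crosslinked with 0.1% formaldehyde, proximity-ligated with BsaI/T4 ligase (1 h, 37 °C), PCR-amplified and sequenced on an Illumina NextSeq500.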

The next test has as its target T2, ELK1 (Homo sapiens, UniProt P19419 1-428).
T2 sequence: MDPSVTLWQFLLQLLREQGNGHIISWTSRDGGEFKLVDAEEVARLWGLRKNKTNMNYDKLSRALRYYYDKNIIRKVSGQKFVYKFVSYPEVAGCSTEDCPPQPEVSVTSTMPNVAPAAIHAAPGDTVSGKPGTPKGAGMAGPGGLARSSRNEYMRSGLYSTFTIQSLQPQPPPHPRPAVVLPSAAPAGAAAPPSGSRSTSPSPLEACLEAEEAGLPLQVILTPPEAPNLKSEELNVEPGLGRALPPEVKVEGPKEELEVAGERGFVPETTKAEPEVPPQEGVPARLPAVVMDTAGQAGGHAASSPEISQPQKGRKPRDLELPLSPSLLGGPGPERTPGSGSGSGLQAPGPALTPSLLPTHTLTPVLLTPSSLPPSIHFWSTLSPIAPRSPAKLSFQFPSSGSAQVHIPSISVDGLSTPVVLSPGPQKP
The method, boiled down:
as §1

In a further test the target is T3, GABPA (Homo sapiens, UniProt Q06546 1-454).
T3 sequence: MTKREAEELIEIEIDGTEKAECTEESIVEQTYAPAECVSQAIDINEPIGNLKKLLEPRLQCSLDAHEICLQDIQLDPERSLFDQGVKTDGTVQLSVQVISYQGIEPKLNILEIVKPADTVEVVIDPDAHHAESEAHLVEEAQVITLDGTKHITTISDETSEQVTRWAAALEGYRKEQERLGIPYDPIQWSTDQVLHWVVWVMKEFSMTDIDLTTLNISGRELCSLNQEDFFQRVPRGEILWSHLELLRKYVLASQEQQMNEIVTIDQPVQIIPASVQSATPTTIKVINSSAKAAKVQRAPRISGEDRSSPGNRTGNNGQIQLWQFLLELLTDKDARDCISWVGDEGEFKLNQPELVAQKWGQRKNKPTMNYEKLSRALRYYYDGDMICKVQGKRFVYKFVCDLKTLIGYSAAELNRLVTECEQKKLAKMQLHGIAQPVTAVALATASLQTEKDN
The method, boiled down: as §1

For another test, the target named is T4, ERG (Homo sapiens, UniProt P11308 1-479).
T4 sequence: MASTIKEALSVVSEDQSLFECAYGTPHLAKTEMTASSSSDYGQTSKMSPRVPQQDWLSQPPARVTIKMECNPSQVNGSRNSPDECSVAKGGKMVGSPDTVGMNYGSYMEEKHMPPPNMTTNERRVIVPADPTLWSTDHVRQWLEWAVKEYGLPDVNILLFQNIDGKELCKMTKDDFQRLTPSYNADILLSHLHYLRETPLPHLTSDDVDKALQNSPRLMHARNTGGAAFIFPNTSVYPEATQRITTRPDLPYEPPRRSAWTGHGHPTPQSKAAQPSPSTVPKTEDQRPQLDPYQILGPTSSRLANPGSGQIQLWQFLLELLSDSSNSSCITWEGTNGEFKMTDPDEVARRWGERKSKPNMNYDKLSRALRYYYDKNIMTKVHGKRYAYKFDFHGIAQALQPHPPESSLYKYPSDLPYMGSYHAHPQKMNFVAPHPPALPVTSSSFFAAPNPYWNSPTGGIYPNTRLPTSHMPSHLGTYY
The method, boiled down:
as §1

Another test has as its target ELF1 (Homo sapiens, UniProt P32519 1-619). The method, boiled down:
as §1

Another test has as its target T5, EHF (Homo sapiens, UniProt Q9NZC4 1-300).
T5 sequence: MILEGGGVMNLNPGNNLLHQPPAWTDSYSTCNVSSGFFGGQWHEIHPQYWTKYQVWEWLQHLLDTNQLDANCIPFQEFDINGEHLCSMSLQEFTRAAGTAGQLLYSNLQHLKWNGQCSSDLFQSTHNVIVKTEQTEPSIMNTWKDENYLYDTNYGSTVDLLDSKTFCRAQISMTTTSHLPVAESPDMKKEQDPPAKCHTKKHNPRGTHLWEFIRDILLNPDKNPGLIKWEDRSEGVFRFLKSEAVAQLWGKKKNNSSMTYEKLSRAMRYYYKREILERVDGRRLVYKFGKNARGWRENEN
In outline:
as §1

A further test has as its target SPI1 (Homo sapiens, UniProt P17947 1-270). The method, boiled down: as §1
For another test, the target named is SPIB (Homo sapiens, UniProt Q01892 1-262). The method, boiled down: as §1
SPIB, sequence (Q01892 whole entry): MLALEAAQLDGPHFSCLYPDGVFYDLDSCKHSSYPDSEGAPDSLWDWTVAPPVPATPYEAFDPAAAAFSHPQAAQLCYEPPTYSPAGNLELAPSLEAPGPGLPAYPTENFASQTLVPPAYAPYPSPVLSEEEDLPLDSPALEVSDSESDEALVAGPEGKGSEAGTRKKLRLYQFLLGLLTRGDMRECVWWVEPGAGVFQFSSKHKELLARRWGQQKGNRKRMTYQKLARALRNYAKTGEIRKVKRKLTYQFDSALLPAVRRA
A further test concerns the target T6, ELK3 (Homo sapiens, UniProt P41970 1-407).
T6 sequence: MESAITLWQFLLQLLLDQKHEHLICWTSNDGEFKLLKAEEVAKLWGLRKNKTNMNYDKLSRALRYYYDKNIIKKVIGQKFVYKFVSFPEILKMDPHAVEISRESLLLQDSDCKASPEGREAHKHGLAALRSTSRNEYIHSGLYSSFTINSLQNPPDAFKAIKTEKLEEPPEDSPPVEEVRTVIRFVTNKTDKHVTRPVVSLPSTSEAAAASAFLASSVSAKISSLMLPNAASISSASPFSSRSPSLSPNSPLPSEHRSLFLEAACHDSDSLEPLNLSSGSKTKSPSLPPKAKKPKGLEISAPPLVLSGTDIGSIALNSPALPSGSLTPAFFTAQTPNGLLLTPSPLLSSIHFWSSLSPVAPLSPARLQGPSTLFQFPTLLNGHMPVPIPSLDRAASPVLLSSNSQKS
The method, boiled down: as §1

ELF1, sequence (P32519 whole entry): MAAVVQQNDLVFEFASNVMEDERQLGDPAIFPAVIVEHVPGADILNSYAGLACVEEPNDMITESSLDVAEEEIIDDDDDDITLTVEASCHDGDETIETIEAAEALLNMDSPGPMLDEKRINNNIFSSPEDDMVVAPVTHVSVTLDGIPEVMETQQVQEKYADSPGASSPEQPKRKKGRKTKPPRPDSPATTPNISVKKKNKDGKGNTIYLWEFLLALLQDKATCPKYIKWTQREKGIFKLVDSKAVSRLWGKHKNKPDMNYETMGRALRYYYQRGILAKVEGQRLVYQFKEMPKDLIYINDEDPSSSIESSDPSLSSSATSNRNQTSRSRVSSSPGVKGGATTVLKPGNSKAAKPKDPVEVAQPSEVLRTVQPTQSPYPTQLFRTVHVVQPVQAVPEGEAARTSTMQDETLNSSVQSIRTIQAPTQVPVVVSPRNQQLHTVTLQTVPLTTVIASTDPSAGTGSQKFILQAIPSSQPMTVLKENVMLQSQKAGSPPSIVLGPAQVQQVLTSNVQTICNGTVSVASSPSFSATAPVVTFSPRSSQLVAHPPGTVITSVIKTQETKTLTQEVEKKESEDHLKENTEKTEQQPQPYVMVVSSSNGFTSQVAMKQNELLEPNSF

With TTTTCG, the binding signal in the test with FLI1 is 1.18 fold enrichment (6-mer frequency, TF over GST control); in the test with ELK1, 1.28 fold enrichment (6-mer frequency, TF over GST control); in the test with GABPA, 1.24 fold enrichment (6-mer frequency, TF over GST control); in the test with ERG, 1.2 fold enrichment (6-mer frequency, TF over GST control); with ELF1, 1.22 fold enrichment (6-mer frequency, TF over GST control); with EHF it was 1.25 fold enrichment (6-mer frequency, TF over GST control). In addition, the binding signal was 1.27 fold enrichment (6-mer frequency, TF over GST control) with SPI1; 1.16 fold enrichment (6-mer frequency, TF over GST control) with SPIB; 1.35 fold enrichment (6-mer frequency, TF over GST control) in the test with ELK3.
Take TAATCA: the binding signal was 1.17 fold enrichment (6-mer frequency, TF over GST control) with FLI1; 1.14 fold enrichment (6-mer frequency, TF over GST control) with ELK1; 1.25 fold enrichment (6-mer frequency, TF over GST control) with GABPA; 1.07 fold enrichment (6-mer frequency, TF over GST control) with ERG; 1.16 fold enrichment (6-mer frequency, TF over GST control) in the test with ELF1; 1.08 fold enrichment (6-mer frequency, TF over GST control) with EHF. Further, the binding signal with SPI1 is 1.07 fold enrichment (6-mer frequency, TF over GST control); with SPIB, 1.16 fold enrichment (6-mer frequency, TF over GST control); in the test with ELK3, 1.09 fold enrichment (6-mer frequency, TF over GST control).
On to CTACGG, for which the binding signal with FLI1 was 1.19 fold enrichment (6-mer frequency, TF over GST control); with ELK1, 1.27 fold enrichment (6-mer frequency, TF over GST control); with GABPA it was 1.22 fold enrichment (6-mer frequency, TF over GST control); in the test with ERG, 1.21 fold enrichment (6-mer frequency, TF over GST control); in the test with ELF1, 1.29 fold enrichment (6-mer frequency, TF over GST control); with EHF it was 1.31 fold enrichment (6-mer frequency, TF over GST control). For the same sequence, the binding signal was 1.24 fold enrichment (6-mer frequency, TF over GST control) in the test with SPI1; 1.28 fold enrichment (6-mer frequency, TF over GST control) with SPIB; 1.24 fold enrichment (6-mer frequency, TF over GST control) in the test with ELK3.
On to TATCCG, for which the binding signal with FLI1 was 2.64 fold enrichment (6-mer frequency, TF over GST control); with ELK1, 2.53 fold enrichment (6-mer frequency, TF over GST control); with GABPA, 2.26 fold enrichment (6-mer frequency, TF over GST control); with ERG, 3.2 fold enrichment (6-mer frequency, TF over GST control); with ELF1, 2.38 fold enrichment (6-mer frequency, TF over GST control); in the test with EHF it was 2.48 fold enrichment (6-mer frequency, TF over GST control). Moreover, the binding signal with SPI1 is 2.29 fold enrichment (6-mer frequency, TF over GST control); with SPIB, 2.8 fold enrichment (6-mer frequency, TF over GST control); with ELK3, 2.41 fold enrichment (6-mer frequency, TF over GST control).
On to TCTTGT, for which the binding signal is 1.48 fold enrichment (6-mer frequency, TF over GST control) with FLI1; 1.64 fold enrichment (6-mer frequency, TF over GST control) in the test with ELK1; 1.53 fold enrichment (6-mer frequency, TF over GST control) with GABPA; 1.54 fold enrichment (6-mer frequency, TF over GST control) with ERG; 1.53 fold enrichment (6-mer frequency, TF over GST control) in the test with ELF1; 1.57 fold enrichment (6-mer frequency, TF over GST control) with EHF. The binding signal in the test with SPI1 is 1.5 fold enrichment (6-mer frequency, TF over GST control); in the test with SPIB, 1.55 fold enrichment (6-mer frequency, TF over GST control); in the test with ELK3, 1.58 fold enrichment (6-mer frequency, TF over GST control).
For TGATGC, the binding signal is 1.49 fold enrichment (6-mer frequency, TF over GST control) in the test with FLI1; 1.63 fold enrichment (6-mer frequency, TF over GST control) in the test with ELK1; 1.65 fold enrichment (6-mer frequency, TF over GST control) with GABPA; 1.4 fold enrichment (6-mer frequency, TF over GST control) in the test with ERG; 1.64 fold enrichment (6-mer frequency, TF over GST control) with ELF1; 1.58 fold enrichment (6-mer frequency, TF over GST control) with EHF. Further, the binding signal in the test with SPI1 is 1.42 fold enrichment (6-mer frequency, TF over GST control); in the test with SPIB it was 1.47 fold enrichment (6-mer frequency, TF over GST control); with ELK3, 1.72 fold enrichment (6-mer frequency, TF over GST control).
In the case of TTAAAG, the binding signal with FLI1 was 1.17 fold enrichment (6-mer frequency, TF over GST control); with ELK1, 1.11 fold enrichment (6-mer frequency, TF over GST control); with GABPA, 1.26 fold enrichment (6-mer frequency, TF over GST control); with ERG, 1.1 fold enrichment (6-mer frequency, TF over GST control); with ELF1 it was 1.19 fold enrichment (6-mer frequency, TF over GST control); with EHF it was 1.18 fold enrichment (6-mer frequency, TF over GST control). Further, the binding signal is 1.12 fold enrichment (6-mer frequency, TF over GST control) with SPI1; 1.19 fold enrichment (6-mer frequency, TF over GST control) with SPIB; 1.09 fold enrichment (6-mer frequency, TF over GST control) in the test with ELK3.
